Among the test systems are DU-145 prostate; K-562 leukemia; MALME-3M melanoma; MDA-MB-231 breast; RXF 393 renal; SF-268 CNS; SF-295 CNS; SF-539 CNS; UACC-257 melanoma; M14 melanoma.
Holding throughout (assay): NCI-60 one-dose screen, 48 h (100 = growth as untreated, 0 = no growth, -100 = all killed)
Conditions in all cases: 10 µM unless noted

SMILES strings stand for the structures. The panel holds about 83,000 compounds, 20% with a hit somewhere; the sample as a whole holds those more often.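 Treatment: one concentration, 48 hours, 96-well format. Scoring: percent growth, with anything below 10 considered active.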 A number with no mark means an inactive call. Activity calls are given as the source filed them.

For `COC(=O)C(Cc1cnc[nH]1)N1CC(=O)N2[C@@H](c3ccccc3)SC[C@H]2C1=O` (stereo not given in full), the growth in the assay with DU-145 prostate was 117%; in the assay on K-562 leukemia, 106%; in the assay on MALME-3M melanoma, 108%; with MDA-MB-231 breast it was 116%; in the assay on RXF 393 renal, 193%; with SF-268 CNS, 104%. The growth in the assay with SF-295 CNS was 93.5%; in the assay with SF-539 CNS, 105%; in the assay with UACC-257 melanoma, 96.7%; in the assay on M14 melanoma, 101%.
Turning to `O=Nc1c(-c2c(O)[nH]c3cc(Br)ccc23)[nH]c2ccccc12`, the growth in the assay on DU-145 prostate was -88.8% (active); in the assay on K-562 leukemia, -64.1% (active); with MALME-3M melanoma, 61.6%; in the assay with MDA-MB-231 breast, 9.57% (active); in the assay on RXF 393 renal, -62.6% (active); in the assay with SF-268 CNS, -61% (active). In addition, the growth in the assay on SF-295 CNS was -26.2% (active); with SF-539 CNS, -44.8% (active); in the assay on UACC-257 melanoma, -78.8% (active); with M14 melanoma, 31.1%.
For the molecule `COC(c1ccccc1)C(Br)C(=O)c1ccccc1` (stereo not given), the growth in the assay with DU-145 prostate is 116%; in the assay with K-562 leukemia, 93.8%; with MALME-3M melanoma it was 87.8%; with MDA-MB-231 breast, 92.9%; in the assay with RXF 393 renal it was 89.4%; in the assay on SF-268 CNS, 108%. In addition, the growth is 93.3% in the assay on SF-295 CNS, 99.5% in the assay on SF-539 CNS, 87.2% with UACC-257 melanoma and 90.6% in the assay on M14 melanoma.

The values are drawn from PubChem BioAssay (NCI).
